An excerpt weighted towards active compounds, which were near 6.5% of everything screened.
MARV entry inh: qHTS for inhibitors of binding or entry into cells for Marburg Virus. Marburg virus pseudotyped entry inhibition, cell reporter. Potency, µM (highest dose often 37.8 µM), for inactives: at the top dose activity change, negative = inhibition, actives largely listed as inhibitors. 300,000 tested, 1.8% active; calls by dose curve; tested in HEK293 cells; note: potency is the fitted concentration of half-maximal effect
FMDV inh: High Throughput Screening for Foot and Mouth Disease Virus Antivirals. FMDV antiviral cell-based qHTS. Potency, µM (highest dose often 57.9 µM), for inactives: top-dose activity change, negative = inhibition, most hits filed as inhibitors. 410,000 tested, 1.2% active. AID 1159524, 2015; calls by dose curve; tested in HEK293T cells; note: read-out not given here; potency is the fitted concentration of half-maximal effect; nearly all actives have a fitted effect of over 45% in size
Vaccinia mCherry: qHTS for Stage-Specific Inhibitors of Vaccinia Orthopoxvirus: mCherry Reporter Primary qHTS; 310,000 tested, 0.63% active; Potency, µM (titrated, usually from 36.5 µM), inactives show top-dose activity change, negative = inhibition, usual class: inhibitors; Vaccinia virus mCherry reporter infection, fluorescence; calls by dose curve; tested in A549 cells; note: potency is the fitted concentration of half-maximal effect; nearly all actives have a fitted effect of over 35% in size
HCMV inh: qHTS Assay for inhibitors of the human cytomegalovirus (HCMV) | HFF cells, HCMV-luciferase reporter, 72 h; stronger effect = lower value | activity change, negative = inhibition, % at 57.5 µM | 410,000 tested, 4.5% active; in the data active = activity change below about -60%; inconclusive = no clear call, values can overlap the other calls; inactive = above about -39%
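Two-dose cell screen: HFF monolayers treated with compounds and infected with luciferase-expressing HCMV at 1 PFU/cell, 72 h at 37C, then lysed for luciferase measurement.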
LASV entry inh: qHTS for Inhibitors of binding or entry into cells for Lassa Virus; 300,000 tested, 1.2% active; Potency, µM (highest dose often 37.9 µM), for the others: at the top dose activity change, negative = inhibition, most hits filed as inhibitors; Lassa virus pseudotype entry inhibition, cell reporter; calls by dose curve; tested in HEK293 cells; note: potency is the fitted concentration of half-maximal effect; nearly all actives have a fitted effect of over 50% in size
VACV Venus inh: qHTS for Stage-Specific Inhibitors of Vaccinia Orthopoxvirus: Venus Reporter Primary qHTS. Vaccinia virus Venus reporter expression, fluorescence. Potency, µM (doses to about 36.5 µM), inactives show at the highest dose activity change, negative = inhibition, usual class: inhibitors. 330,000 tested, 0.46% active. AID 720580, 2013; calls by dose curve; tested in A549 cells; note: potency is the fitted concentration of half-maximal effect; nearly all actives have a fitted effect of over 30% in size
Starred values were filed as active, the others as inactive; i = inactive; ? = inconclusive; nt = not tested or not shown; + = active, no number; ! = not active in a repeat; [ ] = remark or other dose. % is set by controls: 0 for no effect and ±100 for the full control effect.

SMILES | MARV entry inh | FMDV inh | Vaccinia mCherry | HCMV inh | LASV entry inh | VACV Venus inh
O=C(O)c1cccc(N/N=C/c2cccc3ccccc23)c1 | 2µM* | 3.98µM* | -3.1% | 133.5 | ? | -0.6%
CCOC(=O)c1c(-c2ccc(C)o2)csc1NC(=S)NC(=O)c1ccccc1Br | -18.4% | -5.8% | -5.3% | 43.0 | 25.8%[14.3 µM] | -22.0%
COc1ccccc1C(=O)Nc1ccc(C(=O)OCc2cc(=O)n3nc(C)sc3n2)cc1 | nt | 15.8µM* | ? | 70.2 | 22.4%[46.1 µM] | ?
CC[C@@H](C)CCCCC(=O)N[C@H](CCN)C(=O)N[C@@H](C(=O)N[C@H](CCN)C(=O)N[C@@H]1CCNC(=O)C([C@@H](C)O)NC(=O)[C@@H](CCN)NC(=O)[C@@H](CCN)NC(=O)[C@@H](CC(C)C)NC(=O)[C@@H](Cc2ccccc2)NC(=O)[C@@H](CCN)NC1=O)[C@@H](C)O (some centres undefined) | nt | -1.7% | 0.2% | nt | nt | 8.7%
COc1cc2ccccc2cc1C(=O)OCC(=O)NC1CCS(=O)(=O)C1 (centres undefined) | -11.5%[46.1 µM] | 6.3% | -5.9% | 12.1 | 9.0% | -3.8%
CCC1CN(CCC(=O)N2CCN(c3ncccn3)CC2)Cc2cc(OC)ccc2O1 (centres undefined) | nt | -19.1% | -14.7% | nt | nt | 0.0%
CCOC(=O)CCCc1ccc(/C(C)=N/NC(=S)NC)cc1 | 5.8% | -20.7% | nt | -95.0* | nt | nt
CC(=O)N1CCN([C@@H]2c3cccc4cccc(c34)[C@H]2NS(=O)(=O)c2ccccc2)CC1 | -6.8% | nt | nt | nt | nt | nt
Cc1ccc(C(=O)Nc2ncc(C)s2)o1 | 5.2% | 31.5% | nt | 27.2 | ? | nt
C#CCNC(=O)[C@H]1C=C(OC)C(=O)C[C@H](c2ccccc2)[C@H]1C | 7.6%[14.2 µM] | nt | nt | nt | nt | nt
Cc1ccc(C)c(N2CCN(C(=O)CCS(=O)(=O)c3ccc4c(c3)NC(=O)C(C)S4)CC2)c1 (centres undefined) | nt | 15.8µM* | nt | + | nt | nt
COc1ccccc1S(=O)(=O)N1CCNC(=O)C1 | -9.8% | 2.6% | -8.9% | 11.5 | -0.4% | 4.6%
COc1ccc(N=C2NN=C(c3ccc4c(c3)OCCO4)CS2)cc1 | 1.4% | 2.0% | nt | 4.9 | -13.0% | -9.8%
CCN1CCN(CCCNC(=O)c2cc3c(s2)-c2c(C)cccc2OC3)CC1 | 10µM* | 0.0% | ? | -1.7 | nt | ?
C[C@@H](CSc1ccccc1)CN1CC[C@H](NC(=O)OCc2ccccc2)CCC1=O | nt | -26.3% | -0.4% | -78.1* | nt | ?
CCCC1(CCC)NC(=O)N(CC(=O)Nc2ccc3c(c2)OCCO3)C1=O | 0.2%[46.1 µM] | -5.4% | i | 15.2 | -9.6%[46.1 µM] | -6.1%
CC(=O)OC(/C(O)=C(\C#N)c1nc2ccccc2[nH]1)c1ccccc1 (centres undefined) | -21.3% | nt | ? | -95.6* | -8.3% | -29.0%
CCCCC[C@@H](C)N1C[C@H](COCc2ccccc2)Oc2cc(N3CC[C@@H](N(C)C)C3)ccc2S1(=O)=O | nt | -1.3% | -13.2% | -101.7* | nt | -7.3%
Cc1c(C(=O)N(C)Cc2cccc(F)c2)oc2c(Cl)cccc12 | ? | 7.08µM* | -4.4% | -29.3 | ? | -1.3%
COC(=O)C1=C(c2ccc(F)cc2OCc2ccccc2)C[C@@H]2CC[C@H]1N2C(=O)NCc1ccc(F)cc1 | nt | -31.1% | -31.6% | -20.4 | nt | -25.9%
O=S(=O)(c1cccs1)N1CCN(c2ccc(O)cc2)CC1 | ? | -4.3% | 3.98µM* | ? | ? | -21.4%
CN(C)c1ccc(/C=C/C=C2/C(=O)NC(=O)N(c3ccccc3)C2=O)cc1 | ? | 20µM* | 7.1% | -112.6* | ? | -5.7%
COc1ccc(CCNC(=O)C(=O)NCC2OCCN2S(=O)(=O)c2cc(F)ccc2F)cc1OC (centres undefined) | nt | -22.5% | 2.3% | 160.9 | nt | 2.0%
CN1CC(c2ccccc2)C2(SC(=S)N(Cc3ccco3)C2=O)C12C(=O)Nc1ccccc12 (centres undefined) | ? | ? | nt | -101.5* | ? | nt
Cc1ccc(C(=O)N2CCN(C3c4cccc5cccc(c45)C3NS(=O)(=O)c3ccccc3)CC2)cc1 (centres undefined) | 11.2µM* | -29.8% | nt | -18.0 | 12.6µM* | -28.6%
SMILES | MARV entry inh | FMDV inh | Vaccinia mCherry | HCMV inh | LASV entry inh | VACV Venus inh
CC1(C)CC(=O)C=C(c2cccc(Br)c2)C1 | nt | -2.7% | i | -64.0* | nt | -8.6%
N#Cc1c(N)nc(Sc2ccc(Cl)cc2)c(C#N)c1-c1ccccc1Cl | ? | 28.2µM* | ? | -77.9* | ? | -29.1%
COc1ccccc1NC(=O)CN1C(=O)C2(SCC(=O)N2c2ccc(F)c(F)c2)c2ccccc21 (centres undefined) | nt | -16.4% | -5.5% | 28.1 | -11.5%[46.1 µM] | 2.2%
CCCN(CCC)CCCNC(=O)c1cn(C)c2ccc(S(=O)(=O)N(C)C3CCCCC3)cc2c1=O | 9.1%[46.1 µM] | -1.0% | i | ? | ? | -5.0%
CCOC(=O)c1sc(N(Cc2ccccc2)C(=O)COC(=O)c2ccc(O)cc2)nc1C | ? | 0.0% | i | ? | 2.06µM* | ?
CN(C)c1ccc(C(C[N+](=O)[O-])c2c(N)n(C)c(=O)n(C)c2=O)c(F)c1C#N (centres undefined) | nt | 35.5µM* | nt | nt | nt | nt
CC(=NNC(=S)N1CC2CCC(CC2)C1)c1cnccn1 | ? | -16.6% | 15.8µM* | -95.8* | 0.282µM* | ?
O=C(CCCN1C(=O)/C(=C/c2cccs2)SC1=S)Nc1ccccn1 | -15.0%[46.1 µM] | 0.0% | -22.0% | -97.6* | 1.5% | 1.6%
Cc1ccsc1C(=O)NNC(=O)c1csc(N2CCOCC2)n1 | 16.0% | -11.2% | -9.8% | -5.2 | 0.4% | -6.3%
Cc1nc2ccccc2cc1OCc1ccc(Cl)cc1 | ? | ? | nt | -75.4* | 0.1% | nt
CC#CCN1c2ccccc2[C@]23CCC(=O)N(Cc4cccc(C(F)(F)F)c4)C2=NC(C(=O)OC)=C(C(=O)OC)[C@H]13 | 18.5%[14.2 µM] | nt | nt | nt | nt | nt
Cc1ccc(S(=O)(=O)NCc2cccnc2)cc1C | ? | 35.6% | -3.5% | -85.6* | 24.6%[46.1 µM] | -11.0%
Cc1ccc(C(=O)Nc2ccccc2N2CCCCC2)cc1 | -18.2%[46.1 µM] | -20.4% | -24.7% | -10.9 | -3.8%[46.1 µM] | 9.9%
CCOC(=O)C1=CCN(S(=O)(=O)c2ccccc2Cl)C1c1ccc(Cl)cc1 (centres undefined) | nt | nt | nt | -28.4 | nt | nt
Cc1ccc2nc(NC(=O)c3ccc(S(=O)(=O)N4CCCc5ccccc54)cc3)sc2c1 | ? | ? | -21.6% | -90.0*! | ? | -15.9%
O=C(COc1ccc(C(=O)c2ccccc2)cc1)NC1CCCCC1 | ? | -18.2% | i | -83.8* | 3.0% | -7.0%
CCOC(=O)Cn1cc(/C=C/[N+](=O)[O-])c2ccccc21 | nt | 28.2µM* | nt | -74.3* | nt | nt
CCCN1Cc2cccc(C(=O)Nc3cc(C)cc(C)c3)c2C1=O | -5.6%[46.1 µM] | -13.9% | -13.6% | 1.5 | 18.7%[46.1 µM] | -6.5%
CC(C)Oc1ccc(Nc2cc3c(cn2)cc(-c2cccc(C(F)(F)F)c2)n3C)cc1 | nt | nt | nt | -5.1 | nt | nt
Cc1cccc(-n2nc([N+](=O)[O-])c(=NC3CCN(Cc4ccccc4)CC3)n2O)c1 | nt | -21.9% | nt | -63.9* | nt | nt
C[C@@H]1CC=C[C@H]2[C@H]1C(=O)N(Cc1ccccc1)[C@H]2c1ccc2ccccc2c1 | nt | ? | ? | -36.3 | nt | -15.4%

Bioassay records: PubChem, National Center for Advancing Translational Sciences (NCATS)
